In all, about 310,000 compounds went through this assay and about 1,200 (0.39%) were called active. No rule for the calls is given here. Only a sample is shown. Entries with a potency or affinity are not part of this list.
molecular target: Large T antigen (Simian virus 40) (UniProt P03070); assay: SV40 large T antigen inhibitors, biochemical (AID 1903); conditions: SV40 large T antigen ATPase/helicase inhibition assay; at 20 µM; stronger effect = higher value
Sequence (P03070 whole entry, looked up): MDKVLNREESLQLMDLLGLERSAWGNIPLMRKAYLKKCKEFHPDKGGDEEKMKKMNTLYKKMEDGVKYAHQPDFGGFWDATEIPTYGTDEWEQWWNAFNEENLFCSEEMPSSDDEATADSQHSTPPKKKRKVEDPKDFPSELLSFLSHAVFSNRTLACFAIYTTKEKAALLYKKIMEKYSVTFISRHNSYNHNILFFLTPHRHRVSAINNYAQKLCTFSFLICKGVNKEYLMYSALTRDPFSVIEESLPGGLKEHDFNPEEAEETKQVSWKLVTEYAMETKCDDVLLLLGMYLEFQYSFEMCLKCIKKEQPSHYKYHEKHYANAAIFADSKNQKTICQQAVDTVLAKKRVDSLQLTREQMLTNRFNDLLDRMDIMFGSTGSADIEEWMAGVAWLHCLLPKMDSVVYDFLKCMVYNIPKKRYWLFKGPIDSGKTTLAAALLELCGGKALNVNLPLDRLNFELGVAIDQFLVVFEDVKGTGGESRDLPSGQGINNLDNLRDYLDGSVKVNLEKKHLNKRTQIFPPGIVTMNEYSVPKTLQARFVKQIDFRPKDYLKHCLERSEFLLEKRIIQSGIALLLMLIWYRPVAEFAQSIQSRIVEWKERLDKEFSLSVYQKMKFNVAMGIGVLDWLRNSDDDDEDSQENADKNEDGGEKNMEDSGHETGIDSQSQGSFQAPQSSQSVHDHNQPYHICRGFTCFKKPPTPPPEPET

inhibition, inactive:
O=C(CCN1CCN(c2ccc(Cl)cc2)CC1)Nc1nccs1 17.1%
COC(=O)c1ccc(CN2CCC(n3nccc3NC(=O)C3CCCC3)CC2)cc1 20%
O=C(COC(=O)C1(c2ccccc2)CC1)NNC(=O)c1ccccc1 11.2%
COc1cc(C=O)ccc1OCCOCCOc1cc(C)ccc1Cl 10.5%
O=C(c1ccc(-c2ccc([N+](=O)[O-])cc2)o1)N1CCCCC1 9.33%
C#CCN1C(=O)S/C(=C\c2ccc(-c3ccc(Cl)c(C(=O)O)c3)o2)C1=O 11.9%
CCOC(=O)CN1C(=O)S/C(=C\c2ccc(-c3ccc(C(=O)O)c(Cl)c3)o2)C1=O 17%
Cc1ccc(N2NC(=O)/C(=C/c3ccc(-c4ccc(Cl)c(C(=O)O)c4)o3)C2=O)cc1C 33.6%
O=C(O)c1cc(-c2ccc(/C=C3\NC(=O)N(c4ccc(Cl)cc4)C3=O)o2)ccc1Cl 31.3%
O=C(O)c1cc(-c2ccc(/C=C3/SC(=S)N(Cc4ccccc4)C3=O)o2)ccc1Cl 24.7%
Cc1ccc(N2NC(=O)/C(=C/c3ccc(-c4ccc(Cl)c(C(=O)O)c4)o3)C2=O)cc1 14.8%
O=C(CCN1C(=O)C2CC=C(Cl)CC2C1=O)Nc1ccccc1O (stereo unspecified) 3.99%
C/C(=N\Nc1ccc(C(=O)O)cc1)c1ccc(S(=O)(=O)NCc2ccco2)cc1 11%
CCc1cccc(C)c1NC(=O)c1ccc2c(c1)CCN2S(C)(=O)=O 1.63%
Nc1ccc2c(c1)C(=O)c1ccccc1C2=O 7.9%
Nc1ccc2c(c1)Cc1cc([N+](=O)[O-])ccc1-2 7.98%
CC(=O)N1CCN(C(=O)CSc2nc3c(cnn3-c3ccccc3)c(=O)[nH]2)CC1 2.65%
Cc1cccc2cc(CN(CCCN3CCOCC3)Cc3nnnn3C(C)(C)C)c(=O)[nH]c12 10%
O=C(Nc1ccccc1Cl)N1CCSc2ccccc21 5.32%
CCCn1c(=O)c2ccccc2n2c(SCC(=O)c3ccccc3)nnc12 16.8%
Cc1nnc2n(-c3ccccc3)c(=O)c3ccccc3n12 -1.7%
CCCCCn1c(=O)c2ccccc2n2c(CCl)nnc12 15.8%
CCCCn1c(=O)c2ccccc2c2ccccc2c1=O 3.41%
COc1cccc(-n2c(SCC(N)=O)nc3ccccc3c2=O)c1 4.09%
COCCCn1c(=O)c2ccccc2n(Cc2ccccc2)c1=O 7.67%
COCCCn1c(=O)c2ccccc2c2ccccc2c1=O -0.58%
CCCn1c(=O)c2ccccc2n2c(SCC(N)=O)nnc12 9.05%
Cn1c(CNC(=O)C(Cc2ccccc2)NC(=O)c2cccc(F)c2)cc(=O)n(C)c1=O (stereo unspecified) -0.65%
O=C(NNC(=O)c1ccc[nH]1)c1cc(Cl)cc(Cl)c1 10.3%
COc1ccccc1C(=O)NNC(=O)c1ccc(NS(=O)(=O)c2cccs2)cc1 16.7%
O=S(=O)(c1ccccc1)N1CCN(Cc2ccc(Cl)cc2)CC1 10.3%
O=C1CCCC/C1=C/Nc1cccc(C(F)(F)F)c1 18.4%
CC1SCC(NC(=O)c2ccccc2Cl)CS1 (stereo unspecified) 8.46%
CC(=O)OCCN1C(=O)c2cccc3cc([N+](=O)[O-])cc(c23)C1=O 14.1%
Cc1ccc(-c2[nH]ncc2C(=O)c2ccc(Br)cc2)c(O)c1 7.57%
CCCN1C(=O)C(NC(=O)c2ccncc2)(C(F)(F)F)C2=C1CC(C)(C)CC2=O (stereo unspecified) -1.41%
Cc1ccc(/C=C/c2onc(C)c2S(=O)(=O)N2CCC(C(=O)NC(C)(C)C)CC2)cc1 2.7%
CC(C)C(=O)Nc1cccc(-c2csc(-c3ccccc3)n2)c1 -59.4%
CC(C)C(=O)Nc1ccc(-c2csc(-c3ccccc3)n2)cc1 1.63%
CCOC(=O)Cc1csc(NC(=O)/C=C/c2cccc(Br)c2)n1 -3.33%
COc1cc(C(=O)Nn2c(C)nc3ccccc3c2=O)cc(OC)c1OC 7.45%
CSc1ccc(/C=C2\C(=N)N3N=C(CC(=O)N4CCCCC4)SC3=NC2=O)cc1 26.3%
CCc1ccc(/C=C2\C(=N)N3N=C(CC(=O)N4CCCCC4)SC3=NC2=O)cc1 10.1%
CC(C)c1ccc(/C=C2\C(=N)N3N=C(CC(=O)N4CCCCC4)SC3=NC2=O)cc1 36.9%
Cc1ccc(/C=C2\C(=N)N3N=C(CC(=O)N4CCCCC4)SC3=NC2=O)cc1 26.9%
COc1ccc(/C=C2/C(=N)N3N=C(CC(=O)N4CCCC4)SC3=NC2=O)cc1OC 14.2%
Cc1ccc(/C=C2/C(=N)N3N=C(CC(=O)N4CCCC4)SC3=NC2=O)cc1 30.2%
C=CCOc1ccc(/C=C2/C(=N)N3N=C(CC(=O)N4CCCC4)SC3=NC2=O)cc1OC 11.3%
CSc1ccc(/C=C2/C(=N)N3N=C(CC(=O)N4CCCC4)SC3=NC2=O)cc1 12.1%
COc1cc([N+](=O)[O-])ccc1NC(=O)CCCOc1cc(C)ccc1C 8.46%
CCOC(=O)c1nn(-c2ccc(Cl)cc2)c2nc(Nc3ccccc3)cc(=O)n12 5.22%
COc1ccc(C(=O)Nc2ccc(C)cc2C(=O)c2ccccc2)c(OC)c1 5.96%
Cc1ccccc1CNC(=O)c1ccccc1N 14.8%
CCn1cc(/C=C/C(=O)Nc2ccn(Cc3c(F)c(F)c(F)c(F)c3F)n2)cn1 -8.72%
NC(=O)c1ccc(NC(=O)CSc2cn(CC(=O)N3CCOCC3)c3ccccc23)cc1 2.11%
COc1ccc(Nc2ccc(Cl)nn2)cc1 17.6%
C/C(=N\Nc1ncc(Br)cn1)c1cccc([N+](=O)[O-])c1 10.7%
N=C1/C(=C\c2ccc(Br)o2)C(=O)N=C2SC(CC(=O)N3CCOCC3)=NN12 36.3%
Cc1ccc(/C=C2/C(=N)N3N=C(CC(=O)N4CCCC4)SC3=NC2=O)o1 -4.18%
Cc1cccc(C(=O)NNC(=O)CCn2nnc3ccccc32)c1 1.08%
COCc1cc(C)nc(SCC(=O)Oc2ccc(Cl)cc2)c1C#N 16%
COCc1cc(C)nc(SCC(=O)Oc2ccccc2)c1C#N 15.3%
Cc1cc(C(F)(F)F)nn1Cc1n[nH]c(=S)n1-c1ccc(F)cc1 15.9%
CS(=O)(=O)c1ccc(Cl)c(NC(=O)C2CCCN(C(=O)c3ccc(Cl)cc3)C2)c1 (stereo unspecified) 6.85%
COc1ccc(C(=O)NC(C(=O)NCC(=O)Nc2c(C)cccc2C)C(C)C)cc1 (stereo unspecified) 3.58%
Cc1nn(CC(=O)N2CCOCC2)c(=O)c2nn(-c3ccccc3)c(C)c12 1.18%
COc1cc(O)c(C(CCN2CCN(c3ccccc3)CC2)c2ccc3c(c2)OCO3)c(OC)c1 (stereo unspecified) 7.18%
CC(=O)Oc1ccc2c(C)cc(=O)oc2c1 17%
CC(=O)Oc1cc2oc(=O)cc(C)c2cc1Cl 14.8%
Fc1ccc(/C=N/NC(=S)Nc2cccnc2)cc1 7.01%
COc1ccc(O)c(/C=N/NC(=S)Nc2cccnc2)c1 25.1%
CC(C)N(C(=S)Nc1cccnc1)c1ccccc1 12.6%
CN(C(=S)Nc1ccc(Oc2ccccc2)cc1)c1ccc(O)cc1 21.8%
Fc1cccc(F)c1/C=N/NC(=S)Nc1cccnc1 24.5%
CC(C)(C)c1ccc(/C=N/NC(=S)Nc2cccnc2)cc1 9.92%
NC(=O)c1ccc(NC(=O)CCCNC(=O)c2ccc(Cl)cc2)cc1 8.64%
CCc1ccc(C2=NNC(=Nc3cccc(S(=O)(=O)N(C)C)c3)SC2)cc1 4.35%
CCC(C)N(C(=O)c1csnn1)C(C(=O)NC1CCCC1)c1c(F)cccc1Cl (stereo unspecified) 7.33%
CCN(CC)CCNC(=O)c1ccc(NC(=O)c2ccc(C(=O)c3ccccc3)cc2)cc1 37.6%
Cc1ccc(S(=O)(=O)N2CCOC2CNC(=O)C(=O)NCCc2c[nH]c3ccccc23)cc1 (stereo unspecified) -3.07%
O=C(NCCc1c[nH]c2ccccc12)C(=O)NCC1OCCCN1S(=O)(=O)c1ccccc1 (stereo unspecified) 16.5%
COc1ccc(O)c(C(=O)c2cnc3c(c2)c(=O)[nH]c(=O)n3C)c1 3.44%
Fc1ccc(/C=N\Nc2cccc(F)c2)cc1 8.31%
Cc1ccc(N(C(=O)Cc2c[nH]c3ccccc23)C(C(=O)NC2CCCCC2)c2ccco2)cc1 (stereo unspecified) -1.52%
CN(C)CCCOc1ccc2c(c1)Sc1ccccc1CC2=O -4.85%
O=C(O[C@@H]1Cc2c(O)cc(O)cc2O[C@@H]1c1cc(O)c(O)c(O)c1)c1cc(O)c(O)c(O)c1 -0.22%
Oc1cc(O)c2c(c1)O[C@H](c1ccc(O)c(O)c1)[C@H](O)C2 37.1%
O=C1c2c(O)cc(O)cc2O[C@H](c2ccc(O)c(O)c2)[C@@H]1O 5.87%
O=C1c2c(O)cc(O)cc2O[C@H](c2ccc(O)c(O)c2)[C@H]1O 7.35%
COc1cc(C(=S)N2CCOCC2)cc(OC)c1OS(=O)(=O)c1ccc(C)cc1 3.46%
Cc1csc(Sc2ccc([N+](=O)[O-])cc2C(=O)OCC(=O)NC2CCCC(C)C2C)n1 (stereo unspecified) 16.8%

From PubChem BioAssay AID1903 (Southern Research Specialized Biocontainment Screening …, 2009)
